LYPLA1 counter: blocks human lysophospholipase 1, a PME1 counter-screen | O75608 | inhibition, % at 5.9 µM | recombinant LYPLA1, FP-Rh probe fluorescence polarization | 0.16% of 320,000 active;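 active = inhibition above the mean of all tested compounds plus 3 SD, set per campaign, cut at about 14% in these data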;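 note: inhibitors block serine hydrolase probe labeling of LYPLA1 so polarization falls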
Target sequence (O75608 whole entry, looked up): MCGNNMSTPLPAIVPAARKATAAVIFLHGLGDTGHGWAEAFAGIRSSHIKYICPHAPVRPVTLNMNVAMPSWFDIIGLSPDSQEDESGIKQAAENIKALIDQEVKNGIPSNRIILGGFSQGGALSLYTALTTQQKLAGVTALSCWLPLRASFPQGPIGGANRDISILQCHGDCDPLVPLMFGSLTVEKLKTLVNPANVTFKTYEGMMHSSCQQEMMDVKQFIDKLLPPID
PME-1 inh: PME-1 (human) inhibition; inhibition, % at 5.9 µM; AID 2130; recombinant PME-1, FP-Rh probe fluorescence polarization; 0.53% of 320,000 active; Q9Y570;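 active = inhibition above the campaign mean of all compounds plus 3 SD, cut at about 26% in these data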;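 note: competitive labeling of PME-1 active site by serine hydrolase directed probe; inhibitors block probe labeling so polarization falls and inhibition rises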
LYPLA2 counter: LYPLA2 (human) inhibition in PME1 counter-screen; O95372; recombinant LYPLA2, FP-Rh probe fluorescence polarization; inhibition, % at 5.9 µM; 0.38% of 320,000 active; AID 2177;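 active = inhibition above the screen-wide mean plus 3 SD, limit set per campaign, cut at about 26% in these data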
Target sequence (O95372 whole entry, looked up): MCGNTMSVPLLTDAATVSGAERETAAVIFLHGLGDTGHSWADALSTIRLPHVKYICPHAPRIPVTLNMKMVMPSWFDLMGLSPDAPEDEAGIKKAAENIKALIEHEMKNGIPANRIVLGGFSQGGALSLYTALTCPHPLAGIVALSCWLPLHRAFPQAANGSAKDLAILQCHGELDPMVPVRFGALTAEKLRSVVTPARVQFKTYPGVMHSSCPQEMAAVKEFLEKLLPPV
PAD4 inh: blocks human protein arginine deiminase 4; 0.41% of 330,000 active; inhibition, % at 6.36 µM; AID 485272; recombinant PAD4, RCA probe fluorescence polarization;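 active = percent inhibition above a cutoff equal to the mean of all tested compounds plus 3 SD, cut at about 15% in these data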
Fam108B counter: Fam108B inhibition, counter-screen for RBBP9 inhibitors; recombinant Fam108B, FP-Rh probe fluorescence polarization; inhibition, % at 9.51 µM; 0.33% of 300,000 active; AID 1947;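 active = inhibition above the screen mean inhibition plus 3 SD, computed separately per campaign, cut at about 18% in these data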;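 note: inhibitors lower polarization as less probe binds the enzyme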
GSTO1 inh: counter-screen for RBBP9 inhibitors: inhibitors of human GSTO1; P78417; recombinant GSTO1, activity-based probe fluorescence polarization; inhibition, % at 5.96 µM; 1.1% of 300,000 active; AID 1974;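 active = inhibition above the campaign mean inhibition plus 3 SD, cut at about 35% in these data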
Target sequence (P78417 whole entry, looked up): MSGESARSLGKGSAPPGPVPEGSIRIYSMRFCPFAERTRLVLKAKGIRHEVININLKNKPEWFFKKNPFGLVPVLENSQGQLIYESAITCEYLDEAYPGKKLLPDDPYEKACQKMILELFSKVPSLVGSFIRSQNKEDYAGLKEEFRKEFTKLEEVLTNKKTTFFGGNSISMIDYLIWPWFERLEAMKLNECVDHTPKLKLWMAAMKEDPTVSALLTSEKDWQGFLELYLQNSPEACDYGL
LYPLA2 conf: counter-screen for PME1 inhibitors: confirmation of human LYPLA2 inhibitors | recombinant LYPLA2, FP-Rh probe fluorescence polarization | inhibition, % at 5.9 µM | shares compounds with LYPLA2 counter | 72% of 1,100 active;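 active = mean inhibition across replicates above the hit cutoff set in the primary screen, cut at about 26% in these data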;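 note: blocked labeling of the enzyme by serine hydrolase FP-Rh probe lowers polarization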
LYPLA2 ABPP: blocks human acyl-protein thioesterase 2 in gel ABPP. inhibition, % at 20 µM. rhLYPLA2 in mouse brain proteome, gel ABPP FP-Rh. 30% of 150 active. AID 652029. shares compounds with LYPLA2 counter;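 active = inhibition of LYPLA2 enzyme probe labeling above about 50%, limit read from the data; inactive = inhibition below that limit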;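 note: loss of FP-Rh probe labeling of the LYPLA2 gel band measured as band density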
Hits are given with their value. An excerpt weighted towards active compounds, which were near 1.8% of everything screened.

What do the screens show for `Cc1ccccc1Nc1nc(-c2sc(NC(=O)c3ccc([N+](=O)[O-])cc3)nc2C)cs1`?
LYPLA1 counter: inactive; PME-1 inh: inactive; LYPLA2 counter: inactive; PAD4 inh: inactive; Fam108B counter: inactive; GSTO1 inh: inactive

How did COCCCNC(=O)C[C@H]1C[C@H](C(=O)N2CCCCC2)[C@@]2(C)c3[nH]c4cc(-c5ccco5)ccc4c3CCN2C1=O do in these assays?
PAD4 inh: inactive

How did O=C(C1CCCN(c2ncnc3c2nc2n3CCCCC2)C1)N1CCN(c2ccc(Cl)cc2)CC1 (stereo unspecified) do in these assays?
LYPLA1 counter: inactive; PME-1 inh: inactive; LYPLA2 counter: inactive; PAD4 inh: inactive; Fam108B counter: inactive; GSTO1 inh: inactive

What do the screens show for `COC(=O)[C@H](Cc1c[nH]c2ccccc12)NC(=O)CCCc1c[nH]c2ccccc12`?
LYPLA1 counter: inactive; PME-1 inh: inactive; LYPLA2 counter: inactive; PAD4 inh: inactive; Fam108B counter: inactive; GSTO1 inh: inactive

How did CSC1=NSC2=NC(=O)/C(=C\c3cccs3)C(=N)N12 do in these assays?
LYPLA1 counter: inactive; PME-1 inh: inactive; LYPLA2 counter: inactive; PAD4 inh: inactive; Fam108B counter: inactive; GSTO1 inh: inactive

What do the screens show for `CC(OC(=O)C1CC1C)C(=O)Nc1ncc(Cl)cc1Cl` (stereo unspecified)?
LYPLA1 counter: inactive; PME-1 inh: inactive; LYPLA2 counter: inactive; PAD4 inh: inactive; Fam108B counter: inactive; GSTO1 inh: inactive

What do the screens show for `COc1ccc(N2CCN(C(=O)c3ccc(N(C)S(=O)(=O)c4ccc(OC)cc4)cc3)CC2)cc1`?
LYPLA1 counter: inactive; PME-1 inh: inactive; LYPLA2 counter: 54; PAD4 inh: inactive; Fam108B counter: inactive; GSTO1 inh: inactive; LYPLA2 conf: 58; LYPLA2 ABPP: inactive

How did Cc1noc(C)c1C(=O)N1CCCC(N2CCN(c3cccc(C(F)(F)F)c3)CC2)C1 (stereo unspecified) do in these assays?
LYPLA1 counter: inactive; PME-1 inh: inactive; LYPLA2 counter: 30; PAD4 inh: inactive; Fam108B counter: inactive; GSTO1 inh: inactive; LYPLA2 conf: inactive

What do the screens show for `CC(=O)c1ccc(N2CCN(C(=O)c3ccc(OCc4c(C)noc4C)cc3)CC2)cc1`?
LYPLA1 counter: inactive; PME-1 inh: inactive; LYPLA2 counter: 36.6; PAD4 inh: inactive; Fam108B counter: inactive; GSTO1 inh: inactive; LYPLA2 conf: 28.4

What do the screens show for `O=C(COC(=O)/C=C/c1cccc(C(F)(F)F)c1)NCc1cccs1`?
LYPLA1 counter: inactive; PME-1 inh: inactive; LYPLA2 counter: inactive; PAD4 inh: inactive

Results for O=[N+]([O-])c1ccc(Oc2ccc(S(=O)(=O)Nc3ccccc3)cc2)cc1 ?
LYPLA1 counter: inactive; PME-1 inh: inactive; LYPLA2 counter: inactive; PAD4 inh: inactive; Fam108B counter: inactive; GSTO1 inh: inactive

How did O=C(Nc1ccccc1C(=O)O)c1cc(S(=O)(=O)N2CCCCCC2)ccc1Cl do in these assays?
LYPLA1 counter: inactive; PME-1 inh: inactive; LYPLA2 counter: 35; PAD4 inh: inactive; Fam108B counter: inactive; GSTO1 inh: inactive; LYPLA2 conf: inactive

Results for CC(OC(=O)CCN=C1NS(=O)(=O)c2ccccc21)C(=O)Nc1ccc(S(N)(=O)=O)cc1 (stereo unspecified) ?
LYPLA1 counter: inactive; PME-1 inh: inactive; LYPLA2 counter: inactive; PAD4 inh: inactive

Results for COc1cccc(OC)c1C(=O)Nc1ccc(C(=O)NCc2ccccc2)cc1 ?
LYPLA1 counter: inactive; PME-1 inh: inactive; LYPLA2 counter: inactive; PAD4 inh: inactive; Fam108B counter: inactive; GSTO1 inh: inactive

How did COc1ccc(NS(=O)(=O)c2cc(NC(=O)c3ccc(=O)[nH]c3)ccc2N2CCCC2)cc1 do in these assays?
LYPLA1 counter: inactive; PME-1 inh: inactive; LYPLA2 counter: inactive; PAD4 inh: inactive; Fam108B counter: inactive; GSTO1 inh: inactive

How did CCCOC(=O)c1sc2nc3c(cc2c1N)C(=O)CCC3 do in these assays?
LYPLA1 counter: inactive; PME-1 inh: inactive; LYPLA2 counter: inactive; PAD4 inh: inactive; Fam108B counter: inactive; GSTO1 inh: inactive

How did CC1=NN(c2ccccc2)C(=O)/C1=C\c1ccc(Oc2ccc([N+](=O)[O-])cc2[N+](=O)[O-])cc1 do in these assays?
LYPLA1 counter: inactive; PME-1 inh: inactive; LYPLA2 counter: 41; PAD4 inh: 51; Fam108B counter: inactive; GSTO1 inh: 77; LYPLA2 conf: 31

What do the screens show for `Cc1ccc(-n2nnnc2CN2CCCCC2)cc1`?
LYPLA1 counter: inactive; PME-1 inh: inactive; LYPLA2 counter: 33; PAD4 inh: inactive; Fam108B counter: inactive; GSTO1 inh: inactive; LYPLA2 conf: inactive

How did Cc1ccc(C(=O)N2CCN(C)CC2)cc1S(=O)(=O)N1CCCCCC1 do in these assays?
LYPLA1 counter: inactive; PME-1 inh: inactive; LYPLA2 counter: 27; PAD4 inh: inactive; Fam108B counter: inactive; GSTO1 inh: inactive; LYPLA2 conf: inactive

How did Cc1ccc(NC(=O)CN2C(=O)S/C(=C\c3cccn3-c3cccc(C(=O)O)c3)C2=O)cc1C do in these assays?
LYPLA1 counter: inactive; PME-1 inh: inactive; LYPLA2 counter: 35.8; PAD4 inh: inactive; Fam108B counter: inactive; GSTO1 inh: inactive; LYPLA2 conf: 43.1

What do the screens show for `COc1cccc(OC)c1C(=O)Nc1ccc(N2CCN(C(=O)c3cccs3)CC2)cc1`?
LYPLA1 counter: inactive; PME-1 inh: inactive; LYPLA2 counter: inactive; PAD4 inh: inactive; Fam108B counter: inactive; GSTO1 inh: inactive

Results for NC(=O)c1cc([N+](=O)[O-])ccc1NCc1cccc([N+](=O)[O-])c1 ?
LYPLA1 counter: inactive; PME-1 inh: inactive; LYPLA2 counter: 29; PAD4 inh: inactive; Fam108B counter: inactive; GSTO1 inh: inactive; LYPLA2 conf: 29

Results for COc1cccc(N2CCN(C(=O)c3ccc(-c4ccccc4)cc3)CC2)c1 ?
LYPLA1 counter: inactive; PME-1 inh: inactive; LYPLA2 counter: 29.7; PAD4 inh: inactive; Fam108B counter: inactive; GSTO1 inh: inactive; LYPLA2 conf: 26.2

Results for O=C(O)c1cc(NN=Nc2cccc([N+](=O)[O-])c2)cc([N+](=O)[O-])c1 ?
LYPLA1 counter: inactive; PME-1 inh: inactive; LYPLA2 counter: 28; PAD4 inh: inactive; Fam108B counter: inactive; GSTO1 inh: inactive; LYPLA2 conf: 28

Results for CN(C)c1ccc(C(C(=O)NCc2ccccc2)N(Cc2ccco2)C(=O)c2snc(C(N)=O)c2N)cc1 (stereo unspecified) ?
LYPLA1 counter: inactive; PME-1 inh: inactive; LYPLA2 counter: inactive; PAD4 inh: inactive; Fam108B counter: inactive; GSTO1 inh: inactive

How did CN(C(=O)c1ccc(NC(=O)Cc2ccc(NC(=O)C3CCCN(C(=O)c4ccccc4)C3)cc2)cc1)C1CC1 (stereo unspecified) do in these assays?
LYPLA1 counter: inactive; PME-1 inh: inactive; LYPLA2 counter: 63; PAD4 inh: inactive; LYPLA2 conf: 60; LYPLA2 ABPP: inactive
